High-throughput results from PubChem.
This is a sample that favours compounds with a hit; in the whole collection about 1.8% have one here.
TCR act = activates T cell receptor signaling; Potency, µM (series often up to 9.22 µM), for inactives: top-dose activation of IL-2 secretion, most hits filed as activators; 330,000 tested, under 10 active; primary human leukocytes, anti-CD3, IL-2 HTRF, 48 h; AID 504894; further: % of control where 0% means no effect
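HTRF read-out of IL-2 secretion: europium cryptate donor excited at 320nm, d2 acceptor emission at 665nm. Cells were primary human leukocytes incubated 48 hr with compounds and a-CD3 beads, supplying TCR signal only.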
MBNL1-CUG inh = inhibitors of human MBNL1 binding to CUG repeat RNA. actives 0.036% (n = 280,000). Potency, µM (doses to about 57.5 µM), inactives show at the highest dose activity change, negative = inhibition, usual class: inhibitors. AID 2675. TR-FRET MBNL1-His/biotin-(CUG)12 binding, 665/545 ratio; active means well fitted inhibition curve with a large enough effect in the signal ratio, with a control signal flat, not every such curve was filed as active; the % refers to the signal ratio; further: potency means the concentration at half of the fitted maximal effect; on the % scale 0 is the no-effect control and ±100 the full control effect
Target sequence (Q9NR56 whole entry, looked up): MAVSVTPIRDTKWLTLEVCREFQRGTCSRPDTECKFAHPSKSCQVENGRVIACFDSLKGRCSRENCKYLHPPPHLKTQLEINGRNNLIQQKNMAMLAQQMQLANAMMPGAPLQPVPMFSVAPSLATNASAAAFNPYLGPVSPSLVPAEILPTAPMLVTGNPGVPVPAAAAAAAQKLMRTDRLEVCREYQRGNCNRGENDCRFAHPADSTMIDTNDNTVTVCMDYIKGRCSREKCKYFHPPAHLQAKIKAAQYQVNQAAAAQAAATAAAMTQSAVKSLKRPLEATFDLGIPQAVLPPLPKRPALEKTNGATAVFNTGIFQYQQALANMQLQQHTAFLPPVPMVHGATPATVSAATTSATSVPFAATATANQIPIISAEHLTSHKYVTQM
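Ratiometric TR-FRET (665 over 545 nm, excitation 340 nm) tracks disruption of MBNL1-His/biotin-(CUG)12 complex after 60 min at room temperature, with compounds at 92 nM to 58 uM final.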
AT treatment = candidate therapy for ataxia-telangiectasia; F2112 A-T fibroblasts, KAP-1 phosphorylation AlphaLISA; neocarzinostatin DNA damage 30 min before lysis; Potency, µM (titrated, usually from 57.5 µM), for the others: at the top dose activation, usual class: activators; actives 0.19% (n = 320,000); AID 485349; further: potency means the concentration at half of the fitted maximal effect; % of control where 0% means no effect; nearly all actives have a fitted effect of over 45% in size
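ATM-like activity read as KAP-1 phosphorylation via AlphaLISA donor/acceptor antibody pairs after lysis and 6 hr at 25C. Cells were ATM-null patient fibroblasts (F2112, hTERT), dosed 60 min, then exposed to the DSB inducer NCS for 30 min.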
Mito fusion act = blocks mitochondrial division or promotes mitochondrial fusion | actives 0.23% (n = 320,000) | S. cerevisiae fusion-defective mutant growth rescue, CellTiterGlo 48 h | Potency, µM (top dose mostly 46.1 µM), without a hit: at the highest dose growth rescue (activation), actives largely listed as activators; further: potency means the concentration at half of the fitted maximal effect; % of control where 0% means no effect; nearly all actives have a fitted effect of over 45% in size
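Temperature-sensitive fusion-defective S. cerevisiae (e.g. fzo1-1, mgm1-5) were grown with compound in YPEG medium (3% ethanol, 3% glycerol) for 48 hours at 37C. Growth rescue was measured as viability by CellTiterGlo luminescence after 10 minutes at ambient.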
Glioma ERSR ind = inducers of ER stress response in human glioma cells | AID 602332 | actives 0.02% (n = 420,000) | U87-MG GRP78 promoter luciferase reporter, 16 h | Potency, µM, for inactives: at the top dose activation, hits mostly activators; further: potency means the concentration at half of the fitted maximal effect; series mostly up to about 76 µM; % of control where 0% means no effect; nearly all actives have a fitted effect of over 35% in size
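ERSR induction read as luciferase luminescence (Bright-Glo, 10 min at room temperature) in stably transfected human U87-MG glioma cells exposed to compounds for 16 h, using GRP78 as sensor.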
ClpP mod = qHTS Assay for Activators of ClpP; AID 651965, 2013; Potency, µM (highest dose often 57.5 µM), inactives show top-dose activity change, negative = active; purified B. subtilis ClpP, FRET peptide cleavage, 20 min; actives 1.9% (n = 340,000); active means well fitted falling curve with a large enough effect; further: potency means the concentration at half of the fitted maximal effect; the source files actives as falling curves though it sought activators and does not explain the sign; nearly all actives have a fitted effect of over 65% in size
Target sequence (P80244 whole entry, looked up): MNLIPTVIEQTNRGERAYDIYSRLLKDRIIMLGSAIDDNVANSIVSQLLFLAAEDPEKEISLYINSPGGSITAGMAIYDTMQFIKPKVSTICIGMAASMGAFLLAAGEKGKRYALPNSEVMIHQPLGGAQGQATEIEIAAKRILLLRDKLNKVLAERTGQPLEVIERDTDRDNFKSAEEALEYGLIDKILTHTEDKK
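ClpP 10 microg/mL final, pH 8 Tris/KCl buffer with BSA, glycerol, Tween-20; compound pinned in; FRET-FV substrate; RT 20 min; Ex320/Em430; ΔFRET vs ADEP 5.8 microM, DMSO, no enzyme.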
Starred values were filed as active, the others as inactive; [ ] = remark or other dose. Unless noted, the call rests on the fitted dose curve; in most records, active means well fitted curve in the direction sought with a large enough effect; inconclusive means small, poorly fitted or top-dose-only effect, or another doubt; inactive means no such curve, though single readings can be large; an effect the other way counts as inactive or inconclusive.

Screening N#CCC(=O)N/N=C/c1ccc(N2N=C(c3ccccc3)CC2c2ccccc2)cc1 (stereo unspecified) returned TCR act 0.6%, MBNL1-CUG inh 9.6%, AT treatment 31.6µM*, Mito fusion act 7.2% and Glioma ERSR ind -1.6%.
Screening C=CCOc1c(CNc2cccc(C(=O)O)c2)cccc1OC returned TCR act -7.7%, MBNL1-CUG inh 2.3%, AT treatment -5.0%, Mito fusion act 4.3%, Glioma ERSR ind -4.9% and ClpP mod 25.1µM*.
CC(C)C(NS(C)(=O)=O)c1nnc2n1CCN(Cc1cccc3ncccc13)CC2 (stereo unspecified) was read as Glioma ERSR ind -2.9%.
`O=C(CSc1nc2ccccc2n1-c1ccccc1)Nc1ncc(Cl)cc1Cl` gave TCR act 1.0%[46.1 µM], MBNL1-CUG inh inconclusive, AT treatment 4.0%, Mito fusion act 20µM*, Glioma ERSR ind -1.3% and ClpP mod -2.0%.
For COc1cc(Cl)c(CN2CCOc3ccc(CN4CCCCC4CO)cc3C2)cc1OC (stereo unspecified) the results were Glioma ERSR ind -4.1%.
For Cc1ccc(NC(=S)NNC(=O)c2ccco2)cc1 the results were TCR act 4.4%, MBNL1-CUG inh -8.4%, AT treatment 6.5%, Mito fusion act -7.8%, Glioma ERSR ind 8.9% and ClpP mod -0.3%.
`CC(C)c1ccc(Nc2ncnc3onc(-c4ccc(F)cc4)c23)cc1` gave Glioma ERSR ind -1.0% and ClpP mod 22.4µM*.
`CC(C)=CCC[C@](C)(O)C1CC[C@]2(C)[C@@H]1CC[C@@H]1[C@@]3(C)CCC(=O)C(C)(C)[C@@H]3CC[C@]12C` (stereo partly specified) gave Glioma ERSR ind -0.8%.
For Cc1ccc(NC(=O)c2cc3cc(OC(F)(F)F)ccc3[nH]2)cc1 the results were TCR act 11.7%, AT treatment 8.0%, Mito fusion act 6.3%, Glioma ERSR ind -0.7% and ClpP mod -13.1%.
Screening Cc1cc(SCC(=O)N2CCCC2=O)nc2c(C)cccc12 returned TCR act 4.9%, AT treatment 3.5%, Mito fusion act 1.7%, Glioma ERSR ind -2.3% and ClpP mod 0.8%.
`CC1CC=CC2C1C(=O)N(Cc1ccccc1)C2c1ccoc1` (stereo unspecified) gave Glioma ERSR ind 3.6%.
Screening CC(N)(C(=O)O)c1ccc(S(=O)(=O)O)cc1 (stereo unspecified) returned Glioma ERSR ind -3.1%.
For Cc1ccc(CNC(=O)CCC(=O)Nc2nnc(C3CCCCC3)s2)cc1 the results were TCR act -2.0%, MBNL1-CUG inh 3.5%, AT treatment -7.6%, Mito fusion act -3.9%, Glioma ERSR ind -2.9% and ClpP mod 28.2µM*.
`COc1cc2cc(CN(Cc3cccs3)C(=S)Nc3ccccc3)c(=O)[nH]c2cc1OC` gave TCR act 1.4%[46.1 µM], MBNL1-CUG inh -1.4%, AT treatment 8.0%, Mito fusion act 5.9%, Glioma ERSR ind -1.7% and ClpP mod 10µM*.
CN(C)C(=O)COc1ccccc1C(=O)OCC(=O)N(CCC#N)c1ccccc1 was read as Glioma ERSR ind -1.5% and ClpP mod -8.0%.
CC(C)(C)c1ccc(S(=O)(=O)NCC(=O)Nc2ccc(-c3nc4ccccc4s3)cc2)cc1 was read as TCR act 9.2%, MBNL1-CUG inh 2.8%, AT treatment 1.9%, Mito fusion act -1.4%, Glioma ERSR ind -0.6% and ClpP mod 5.01µM*.
Screening CCc1cc2c(NCCC(=O)O)nc(C)nc2s1 returned TCR act 2.8%, MBNL1-CUG inh 6.1%, AT treatment 2.2%, Mito fusion act -4.1%, Glioma ERSR ind -3.2% and ClpP mod 28.2µM*.
CCC(=O)Nc1c(-c2ccc(OC)cc2)c(=O)c2ccccc2n1C was read as TCR act -9.2%, MBNL1-CUG inh -0.5%, AT treatment -0.7%, Mito fusion act -1.7%, Glioma ERSR ind -2.6% and ClpP mod 35.5µM*.
For CCc1ccc(S(=O)(=O)c2nnn3c2nc(N2CCCC2)c2sccc23)cc1 the results were Glioma ERSR ind -4.1% and ClpP mod inconclusive.
Screening CCc1c(C)nc2cc(-c3ccc(OC)cc3)[nH]n2c1=O returned TCR act 1.8%, MBNL1-CUG inh 5.5%, AT treatment -0.6%, Mito fusion act -1.4%, Glioma ERSR ind 4.4% and ClpP mod 31.6µM*.
`CCn1c(C(=O)NCc2cccc(Br)c2)cc2oc3ccccc3c21` gave ClpP mod 4.2%.
For N=C(N)c1ccc(OCCCOc2ccc(C(=N)N)cc2Br)c(Br)c1 the results were Glioma ERSR ind -3.2%.
`COc1ccc2c(c1)OC(C)CN(CCNC(=O)c1csc(-c3cccs3)n1)C2` (stereo unspecified) gave Glioma ERSR ind -3.3%.
O=C(c1ccc(-c2ccccc2Cl)o1)N1CCN(c2ccccc2O)CC1 was read as TCR act -1.5%, AT treatment 0.8%, Mito fusion act 17.8µM* and Glioma ERSR ind 2.8%.
O=C(CNC(=O)C1CCCCC1)OCC(=O)c1ccc2c(c1)CCC2 was read as Glioma ERSR ind -2.2% and ClpP mod 0.0%.
Cc1cc(C)nc(S[C@H]2C[C@@H](C(=O)N3CCN(c4ccccc4F)CC3)N(Cc3ccccc3C(F)(F)F)C2)n1 was read as Glioma ERSR ind 4.6%.
`Cc1nn(C2CC(O)C(O)C(CO)O2)c(=O)[nH]c1=O` (stereo unspecified) gave TCR act -2.3%, Glioma ERSR ind 0.9% and ClpP mod 28.2µM*.
